Hits are enriched below; roughly 2.4% of the tested compounds scored in any of these assays.
WRN helicase inh = inhibitors of human WRN helicase | Q14191 | WRN helicase unwinding, fluorescent forked duplex, kinetic | Potency, µM (highest dose often 114 µM), inactives show at the top dose activity change, negative = inhibition, usual class: inhibitors | 360,000 tested, 0.46% active; also: potency is read from the fitted curve at half-maximal effect; % is scaled to controls: 0 for no effect and ±100 for the full control effect; nearly all actives have a fitted effect of over 55% in size
Target sequence (Q14191 whole entry, looked up): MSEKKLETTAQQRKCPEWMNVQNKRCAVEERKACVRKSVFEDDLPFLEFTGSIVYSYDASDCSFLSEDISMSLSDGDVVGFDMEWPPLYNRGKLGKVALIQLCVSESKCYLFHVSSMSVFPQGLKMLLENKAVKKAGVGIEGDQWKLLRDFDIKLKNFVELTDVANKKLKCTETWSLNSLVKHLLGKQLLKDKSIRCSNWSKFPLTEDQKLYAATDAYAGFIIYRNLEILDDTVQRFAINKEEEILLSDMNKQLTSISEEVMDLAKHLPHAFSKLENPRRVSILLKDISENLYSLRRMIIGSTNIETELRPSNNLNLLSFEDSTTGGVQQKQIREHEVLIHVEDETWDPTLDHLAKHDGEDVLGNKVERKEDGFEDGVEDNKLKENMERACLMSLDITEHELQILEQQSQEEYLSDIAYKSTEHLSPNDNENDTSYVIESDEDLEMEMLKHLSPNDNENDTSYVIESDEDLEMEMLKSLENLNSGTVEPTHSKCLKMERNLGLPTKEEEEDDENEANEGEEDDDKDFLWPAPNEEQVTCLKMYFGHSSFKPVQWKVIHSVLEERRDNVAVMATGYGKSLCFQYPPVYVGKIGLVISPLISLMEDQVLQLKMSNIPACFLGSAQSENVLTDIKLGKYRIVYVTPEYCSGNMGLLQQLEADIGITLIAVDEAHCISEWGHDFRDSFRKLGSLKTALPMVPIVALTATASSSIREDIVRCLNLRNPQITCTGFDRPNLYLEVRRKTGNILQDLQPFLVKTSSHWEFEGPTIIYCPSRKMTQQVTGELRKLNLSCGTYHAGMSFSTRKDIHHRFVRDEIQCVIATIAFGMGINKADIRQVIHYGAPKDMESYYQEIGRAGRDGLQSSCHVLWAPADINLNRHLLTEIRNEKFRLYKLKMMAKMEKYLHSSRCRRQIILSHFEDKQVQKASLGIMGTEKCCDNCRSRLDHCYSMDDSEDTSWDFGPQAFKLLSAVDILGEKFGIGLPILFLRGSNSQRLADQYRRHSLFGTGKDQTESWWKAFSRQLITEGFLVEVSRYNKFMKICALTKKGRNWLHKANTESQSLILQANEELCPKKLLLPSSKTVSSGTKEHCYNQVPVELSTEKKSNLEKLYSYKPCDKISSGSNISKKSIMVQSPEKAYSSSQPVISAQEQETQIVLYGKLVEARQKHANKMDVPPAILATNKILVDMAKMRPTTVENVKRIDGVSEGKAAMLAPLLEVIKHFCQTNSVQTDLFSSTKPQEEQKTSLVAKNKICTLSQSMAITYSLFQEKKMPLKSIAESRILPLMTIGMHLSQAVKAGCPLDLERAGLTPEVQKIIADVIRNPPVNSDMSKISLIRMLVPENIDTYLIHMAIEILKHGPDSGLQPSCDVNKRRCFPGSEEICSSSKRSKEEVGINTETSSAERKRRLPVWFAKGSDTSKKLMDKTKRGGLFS
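Fluorescence dequenching readout, ex 525 nm/em 598 nm, kinetic mode: forked duplex DNA (100 nM final) with adjacent fluorophore and quencher unwound by WRN (20 nM final) with 2 mM ATP. Compound preincubation 15 min, room temperature.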
Pol eta inh = blocks human DNA polymerase eta activity | AID 588591 | Potency, µM (doses to about 114 µM), for inactives: top-dose activity change, negative = inhibition, actives largely listed as inhibitors | recombinant Pol eta, fluorescent DNA replication assay | 390,000 tested, 1.2% active; also: potency is read from the fitted curve at half-maximal effect; % is scaled to controls: 0 for no effect and ±100 for the full control effect
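Fluorescent replication assay: 50 nM final substrate added after a 15 min room-temperature compound preincubation with 10 nM enzyme. Signal taken at 0 min and again at 10 min.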
POLK inh = blocks human DNA polymerase kappa activity | purified Pol kappa, fluorescent DNA synthesis assay, 10 min | Potency, µM (titrated, usually from 107 µM), inactives show top-dose activity, negative = inhibition, actives largely listed as inhibitors | 400,000 tested, 0.53% active | AID 588579; also: potency is read from the fitted curve at half-maximal effect; % is scaled to controls: 0 for no effect and ±100 for the full control effect
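Kinetic fluorescence screen: compound preincubated 15 min RT with 10 nM enzyme; 50 nM substrate (final) initiates; reads at 0/10 min.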
Pol beta inh-1 = blocks human DNA polymerase beta activity; P06746; Pol beta primer extension/strand displacement, fluorescence kinetic; Potency, µM (top dose mostly 114 µM), for inactives: at the highest dose activity change, negative = inhibition, most hits filed as inhibitors; 340,000 tested, 1.3% active; AID 485314; also: potency is read from the fitted curve at half-maximal effect; % is scaled to controls: 0 for no effect and ±100 for the full control effect
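Curves were derived by four-parameter Hill fits of normalized qHTS data. The kinetic fluorescent primer-extension read was taken at 0 and 10 min after 50 nM substrate, following a 15 min room-temperature preincubation of 10 nM enzyme with compounds.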
FEN1 inhibitor = blocks human flap endonuclease 1; P39748; Recombinant FEN1 flap cleavage, fluorescence, 15 min; Potency, µM (titrated, usually from 114 µM), inactives show top-dose activity change, negative = inhibition, usual class: inhibitors; 390,000 tested, 0.35% active; AID 588795; also: potency is read from the fitted curve at half-maximal effect; % is scaled to controls: 0 for no effect and ±100 for the full control effect; nearly all actives have a fitted effect of over 65% in size
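Potency values derive from four-parameter Hill fits of normalized qHTS data. The reaction used 10 nM FEN1 preincubated 15 min at room temperature with compound, then 50 nM DNA substrate, read at 0 and 15 min.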
POLI inh = inhibitors of human DNA polymerase iota; Pol iota fluorescent replication assay, 10 min; 390,000 tested, 1% active; Q9UNA4; Potency, µM (highest dose often 115 µM), inactives show top-dose activity, negative = inhibition, most hits filed as inhibitors; also: potency is read from the fitted curve at half-maximal effect
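Fluorescent replication assay read twice, at 0 min and 10 min after adding 50 nM (final) substrate. Enzyme (10 nM) and compounds were first incubated 15 min at room temperature; enzyme-free buffer wells were negative controls.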
Pol beta inh-2 = Human Pol beta inhibitor hit validation; 250 tested, 87% active; Potency, µM, actives largely listed as inhibitors; shares compounds with Pol beta inh-1; Pol beta primer extension/strand displacement, fluorescence kinetic; AID 540280; calls by dose curve; also: potency is read from the fitted curve at half-maximal effect
Klenow counter = Klenow polymerase inhibition, pol beta selectivity check; shares compounds with Pol beta inh-1; Klenow exo- polymerase counter-screen, fluorescent DNA substrate; activity change, negative = inhibition, % at 57.1 µM; 250 tested, under 10 active
HIV RT inh = counter-screen for DNA polymerase beta inhibitors: HIV-1 RT inhibition; shares compounds with Pol beta inh-1; HIV-1 RT polymerase activity, counter-screen; activity % (negative = inhibition, positive = activation), % at 57.1 µM; 250 tested, under 10 active
Numbers without * were called inactive; ? = inconclusive; . = no result given; [ ] = remark or other dose. Unless noted, calls follow the shape of the dose curve; as a rule, active = well fitted curve in the direction sought with a large enough effect; inconclusive = small, poorly fitted or top-dose-only effect, or another doubt; inactive = no such curve, though single readings can be large; an effect the other way counts as inactive or inconclusive.

SMILES	WRN helicase inh	Pol eta inh	POLK inh	Pol beta inh-1	FEN1 inhibitor	POLI inh	others
Cc1ccc(CNC(=O)c2sc3nc(-c4ccccc4)cn3c2C)cc1	.	-15%	-2%[60.1 µM]	-3%	89µM*	8%
O=C(Nc1cnn(Cc2ccc(F)cc2)c1)c1cnccn1	2%	-16%	-5%	1%	-8%	7%
Cc1ccc(C)c(N2C(=N)S/C(=C\c3ccc(-c4ccccc4C(=O)O)o3)C2=O)c1	?	22µM*	?	?	-14%	14µM*
CC[C@H](C)[C@H](NC(=O)CNC(=O)[C@@H](NC(=O)[C@@H](NC(=O)[C@H](Cc1ccc(O)cc1)NC(=O)[C@H](CC(C)C)NC(=O)[C@H](C)NC(=O)[C@H](CCC(N)=O)NC(=O)CNC(=O)[C@@H]1CCCN1C(=O)CNC(=O)[C@H](Cc1ccccc1)NC(=O)[C@H](Cc1cnc[nH]1)NC(=O)[C@@H](NC(=O)CNC(=O)[C@H](CCCNC(=N)N)NC(=O)[C@H](CCCNC(=N)N)NC(=O)[C@@H](NC(=O)[C@H](CC(N)=O)NC(=O)[C@@H](N)CS)[C@@H](C)O)[C@@H](C)CC)[C@@H](C)O)[C@@H](C)O)C(=O)O	.	.	17%[60.1 µM]	.	.	.
CC(C)CN(C(=O)COC(=O)c1cc2c(s1)CCC2)C1CCS(=O)(=O)C1 (stereo not drawn)	?	3.5µM*	40µM*	13µM*	?	20µM*	Pol beta inh-2=22*;Klenow counter=9;HIV RT inh=7
Cc1cc(Nc2ccccc2Cl)n2nc(-c3ccco3)nc2n1	.	7%	0%[60.1 µM]	6%	2%	14%
Cc1cc(C(=O)COC(=O)c2cc(O)c3ccccc3c2O)c(C)n1CC1CCCO1 (stereo not drawn)	?	-26%	-17%	45µM*	?	53%
N=c1ccn2c(n1)OC1C(O)[C@@H](CO)O[C@H]12 (stereo partly drawn)	.	.	6%	.	10%	?
CCOc1cc(C=O)cc(N=Nc2cccc([N+](=O)[O-])c2)c1O	2%	-14%	-23%	-1%	-14%	23%
CC1=NN(c2ccc(N)cc2)C(=O)C1	45µM*	?	?	-1%	?	?
COc1ccc(-c2cc(C(=O)O)c(C)o2)cc1OC	4%	6%	4%	7%	8%	14%
CN(C)c1ccc(C(=O)Oc2cc(O/N=[N+](\[O-])N(C)C)c([N+](=O)[O-])cc2[N+](=O)[O-])cc1	.	.	-11%	.	?	37%
S=c1[nH]nc(-c2ccccn2)n1/N=C/c1c(Cl)cccc1Cl	-24%	-6%	-4%	25%	5%	98%
O=C(Nc1ccc(F)cc1F)c1ccc2c(c1)CCN2S(=O)(=O)c1ccc(Cl)cc1	.	-19%	-9%	19%	-7%	?
O=C(Nc1sc2c(c1C(=O)NCc1ccco1)CCCC2)c1ccc2c(c1)OCO2	-15%	-11%	-29%	13µM*	-12%	?	Pol beta inh-2=?;Klenow counter=-26;HIV RT inh=31
O=C(CCc1nc2sc3c(c2c(=O)[nH]1)CCCC3)NCCc1ccccc1	-9%[11.6 µM]	?	?	.	0%	50µM*
Cc1cc(=O)[nH]c(/N=C(\N)Nc2cccc3ccccc23)n1	-33%	?	-4%	22µM*	-18%	?
COc1ccc(N2CCN(C(CNC(=O)c3ccc(C)cc3)c3ccc4c(c3)OCO4)CC2)cc1 (stereo not drawn)	.	-17%	1%[60.1 µM]	16%	-4%	18%
O=C(Nc1ccc2nc(-c3ccccc3)[nH]c2c1)c1cccs1	-26%[57.1 µM]	-3%	-16%	-30%	-17%	-8%
CC(C)C1C(=O)N(S(C)(=O)=O)[C@H]2CCN(C(=O)/C=C/CN3CCCCC3)[C@@H]12 (stereo partly drawn)	.	.	18%[60.1 µM]	.	.	.
Cc1ccc2c(c1)c(=O)c1ccccc1n2CCCC(=O)Nc1cc(Cl)ccc1C	.	79µM*	2%	?	30%	-16%
C[n+]1cc2c3c(ccc2c2ccc4cc5c(cc4c21)OCO5)OCO3	.	?	-11%[60.1 µM]	7.9µM*	11µM*	28µM*
COc1ccc(S(=O)(=O)N(CC(=O)O)c2ccccn2)cc1	-3%	-2%	-13%	7%	1%	45%
COc1ccc(C(=O)O/N=C2\C(=O)N(C)c3ccccc32)cc1	-5%	3%	0%	.	-13%	-4%
CN(C)c1ccc(C(=O)c2ccccc2C(=O)O)c(O)c1	11%	-11%	-7%	1%	-3%	15%
SMILES	WRN helicase inh	Pol eta inh	POLK inh	Pol beta inh-1	FEN1 inhibitor	POLI inh	others
Cc1ccc2cccc(S(=O)(=O)Nc3ccc4c(c3)OCO4)c2n1	-9%[11.6 µM]	?	-24%	45µM*	-1%	?
Cc1ccccc1OCC(=O)NCC(=O)OCC(=O)c1ccc(F)cc1	.	.	-14%	.	-21%	10%
CCOc1cccc(CC(=O)N2CCc3c([nH]c4ccccc34)C2c2ccc(C)cc2)c1OCC (stereo not drawn)	.	-17%	-3%[60.1 µM]	6%	-18%	-2%
O=C(Nc1ccc2nn(-c3ccccc3)nc2c1)c1ccc(Br)o1	-32%	79µM*	?	20µM*	-4%	?	Pol beta inh-2=20*;Klenow counter=-18;HIV RT inh=12
CCOC(=O)C1=C(C)N=c2s/c(=C/c3ccc(OCC(=O)O)cc3)c(=O)n2C1c1ccc(SC)cc1 (stereo not drawn)	.	.	.	4.5µM*	.	.	Pol beta inh-2=7.9*;Klenow counter=4;HIV RT inh=0
CCCN1CCC(=O)N(C(CSc2ccc(Br)cc2)c2ccccc2)CC1 (stereo not drawn)	.	.	-7%	.	-10%	-5%
CCc1ccc(CNC(=O)C2CCCN(c3nn4cc(-c5ccc(F)cc5)nc4s3)C2)cc1 (stereo not drawn)	.	-4%	-9%	-24%	10%	1%
CN(C)c1ccc(/C=C\C=C/c2ccnc3ccccc23)cc1	.	.	?	.	50µM*	-22%
COc1cc(NC(=O)c2cccs2)c(C(=O)OCC(=O)NCc2ccco2)cc1OC	?	10µM*	79µM*	13µM*	-11%	?	Pol beta inh-2=32*;Klenow counter=4;HIV RT inh=17
O=S1(=O)Nc2c(ccc3cccnc23)-c2ccccc21	-13%	3%	-9%	18%	7%	?
CC(=O)Nc1ccc(NC2=C/C(=N/S(=O)(=O)c3cccs3)c3ccccc3C2=O)cc1	-9%	?	-11%	?	-13%	14µM*
Cn1nc(-c2ccccc2F)c2cc(C(=O)N3CCN(c4ccccc4F)CC3)sc21	.	-23%	-6%	-4%	6%	-11%
Cc1sc(NC(=O)c2sc3nc4c(C)cccc4cc3c2N)c(C#N)c1C	?	2.8µM*	-27%	5µM*	-22%	?	Pol beta inh-2=8.9*;Klenow counter=-30;HIV RT inh=2
c1ccc(C[n+]2csc3ccccc32)cc1	-32%	2%	-8%	-10%	2%	2%
Cc1ccc(NC(=O)c2ccc(NC(=O)C3CCCC3)cc2)c(C)c1	.	.	1%	.	-1%	20%
COC(=O)c1cc(O)cc(OC)c1C(=O)c1c(O)cc(C)cc1O	-6%[11.6 µM]	35µM*	?	?	-3%	71µM*
COC(=O)c1ccc(NC(=O)NCCn2nnc3cc(S(=O)(=O)N(C)C)ccc32)cc1	.	-16%	-13%[60.1 µM]	0%	5%	13%
O=C(/C=C/c1ccc(/C=C/C(=O)Nc2ccc(C3=NCCN3)cc2)cc1)Nc1ccc(C2=NCCN2)cc1	.	.	19µM*	.	.	.

Source: PubChem BioAssay
